# Experimental data published in PubChem BioAssay AID1053117 (Broad Institute, 2014).
# Entries with a potency or affinity are not part of this list. The source made the active and inactive calls.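 The calls were made as follows: active = compounds lowering cell ATP signal with a fitted half-effect dose at most twice the top valid dose; inconclusive = flat curve with 30 to 70% signal loss, or bad fit; inactive = wrong direction, flat within 30%, or weaker than limit.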
# Experiment: viability loss in HEK293 kidney cells – cell-based, cherry-picks, set 5, cytotoxicity control, dose response (AID 1053117);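 also: more negative means greater loss of ATP signal and more cytotoxicity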
# Conditions: HEK293T viability, CellTiter-Glo ATP luminescence, 72 h; series mostly up to 26 µM
row,Compound,outcome
1,C[C@@H]1CN([C@@H](C)CO)C(=O)c2cc(NC(=O)CCCN(C)C)ccc2O[C@H]1CN(C)Cc1ccc(-c2ccccc2)cc1,inactive
2,O=C(Nc1ccccc1F)N1C[C@@H]2[C@H](c3ccccc31)[C@H](CO)N2C(=O)C1CC1,inactive
3,O=C(c1cccnc1)N1C[C@H]2[C@@H](c3ccccc31)[C@@H](CO)N2CC1CCCC1,inactive
4,CCOC(=O)C1=C(C)Nc2nc3ccccc3n2C1c1ccncc1 (stereo not drawn),inactive
5,C[C@H](CO)N1C[C@H](C)[C@@H](CN(C)Cc2ccc(-c3ccccc3)cc2)Oc2ccc(NC(=O)CCCN(C)C)cc2C1=O,inactive
6,COc1ccccc1N(CC(=O)N(CC(C)C)CC(C)C)S(=O)(=O)c1cccs1,inactive
7,COCC(=O)Nc1ccc2c(c1)C(=O)N(C)[C@H]1CC[C@@H](CC(=O)NCc3ccccc3Cl)O[C@@H]1CO2,inactive
8,CCCCNC(=O)Nc1nc2ccc(CC)cc2s1,inactive
9,COCC(=O)Nc1ccc2c(c1)C(=O)N(C)[C@@H]1CC[C@H](CC(=O)NCc3ccccc3Cl)O[C@@H]1CO2,inactive
10,N#C[C@H]1[C@@H](c2ccccc2C2=CCCCC2)[C@H](CO)N1S(=O)(=O)c1ccccc1,inactive
11,O=C(Nc1ccccc1F)N1C[C@H]2[C@@H](c3ccccc31)[C@H](CO)N2C(=O)C1CC1,inactive
12,COCC(=O)Nc1ccc2c(c1)C(=O)N(C)[C@@H]1CC[C@@H](CC(=O)NCc3ccccc3Cl)O[C@@H]1CO2,inactive
13,CC(C)(C)[S@](=O)N1Cc2cc(C(=O)NCc3ccccc3F)nc(-c3cccc(-c4cncnc4)c3)c2[C@@H]1CCO,inactive
14,CO[C@@H]1CN(C)C(=O)c2ccc(NC(=O)c3ccc(-c4ccccc4)cc3)cc2OC[C@@H](C)NC[C@@H]1C,inactive
15,COc1ccccc1CNc1nc(NCc2cnc(C)cn2)c2sccc2n1,inactive
16,CC1(C)Cc2c(C#N)c(SCC(=O)c3ccccc3)nc(N3CCOCC3)c2CS1,inactive
17,O=C(CCNS(=O)(=O)c1cccc2nonc12)NC1CCCc2ccccc21 (stereo not drawn),inactive

row,Compound,outcome
1,COC(=O)C[C@H]1CC[C@H]2[C@@H](COc3ccc(NC(=O)Cc4cccs4)cc3C(=O)N2C)O1,inactive
2,O=S(=O)(c1ccccc1F)N1CC[C@@H]2[C@H](CO)Nc3ccc(-c4cccc(F)c4)cc3[C@@H]21,inactive
3,O=C(Nc1ccccc1F)N1C[C@@H]2[C@H](c3ccccc31)[C@H](CO)N2C(=O)C1CCOCC1,inactive
4,Cc1ccc(S(=O)(=O)N2CC[C@H]3[C@H](CO)Nc4ccc(-c5cccc(C(=O)N(C)C)c5)cc4[C@H]32)cc1,inactive
5,O=C(Nc1nc(-c2ccncc2)cs1)C1COc2ccccc2O1 (stereo not drawn),inactive
6,N#C[C@@H]1[C@@H](c2ccccc2C2=CCCCC2)[C@@H](CO)N1S(=O)(=O)c1ccccc1,inactive
7,Cc1ccc(NC(=O)COC(=O)c2cc(Cl)ccc2[N+](=O)[O-])c(C)c1,inactive
8,C[C@H](CO)N1C[C@H](C)[C@H](CN(C)C(=O)Nc2cccc3ccccc23)Oc2c(NC(=O)Nc3ccc(C(F)(F)F)cc3)cccc2C1=O,inactive
9,C[C@H](CO)N1C[C@H](C)[C@H](CN(C)C)Oc2cc(C#C[C@@H](C)O)ccc2S1(=O)=O,inactive
10,COC(=O)C[C@H]1CC[C@H]2[C@H](COc3ccc(NC(=O)Cc4cccs4)cc3C(=O)N2C)O1,inactive
11,CC(=O)Nc1cccc(-c2ccnc3c2CC(C)(C(=O)Nc2cccc(C(F)(F)F)c2)O3)c1 (stereo not drawn),inactive
12,C[C@@H]1CN([C@H](C)CO)C(=O)c2cc(-c3ccccc3)cnc2O[C@H]1CN(C)Cc1ccccc1,inactive
13,COc1cccc(CN2CCN(C(=O)c3ccc(-c4ccccc4)cc3)CC2)c1OC,inactive
14,CC1CN(C(=O)c2cc3c(=O)n4ccccc4nc3n2C)CC(C)O1 (stereo not drawn),inactive
15,O=C(c1cccnc1)N1C[C@H]2[C@@H](c3ccccc31)[C@H](CO)N2CC1CCCC1,inactive
16,O=C(Nc1cc(Sc2nc3ccccc3s2)cc([N+](=O)[O-])c1)c1ccccc1F,inactive
